According to paper PMC7826789 (International Journal of Molecular Sciences, 2021):

What was measured:
Conditions in all cases: Compound Concentration (nM):1000
PIK3CA(C420R) = system: PIK3CA(C420R)
PIK3CA(E542K) = system: PIK3CA(E542K)
PIK3CA(E545A) = system: PIK3CA(E545A)
PIK3CA(E545K) = system: PIK3CA(E545K)
PIK3CA(H1047L) = system: PIK3CA(H1047L)
PIK3CA(H1047Y) = system: PIK3CA(H1047Y)
PIK3CA(I800L) = system: PIK3CA(I800L)
PIK3CA(M1043I) = system: PIK3CA(M1043I)
PIK3CA(Q546K) = system: PIK3CA(Q546K)
PIK3CA = system: PIK3CA
PIK3CB = system: PIK3CB
PIK3CD = system: PIK3CD
PIK3CG = system: PIK3CG
PIK4CB = system: T1, PIK4CB
T1 construct: gene PI4KB

PIKFYVE = system: PIKFYVE
PIM1 = system: PIM1
PIM2 = system: PIM2
PIM3 = system: PIM3
PIP5K1A = system: PIP5K1A
PIP5K1C = system: PIP5K1C
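Note: KINOMEscan scanMAX binding as percent activity remaining versus control; lower means stronger binding.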

Compound | Percent Control (PIK3CA(C420R)) | Percent Control (PIK3CA(E542K)) | Percent Control (PIK3CA(E545A)) | Percent Control (PIK3CA(E545K)) | Percent Control (PIK3CA(H1047L)) | Percent Control (PIK3CA(H1047Y)) | Percent Control (PIK3CA(I800L)) | Percent Control (PIK3CA(M1043I)) | Percent Control (PIK3CA(Q546K)) | Percent Control (PIK3CA) | Percent Control (PIK3CB) | Percent Control (PIK3CD) | Percent Control (PIK3CG) | Percent Control (PIK4CB) | Percent Control (PIKFYVE) | Percent Control (PIM1) | Percent Control (PIM2) | Percent Control (PIM3) | Percent Control (PIP5K1A) | Percent Control (PIP5K1C)
NS(=O)(=O)c1ccc(N/N=C2\C(=O)Nc3ccc(C(=O)NCc4ccncc4)cc32)cc1 [GW300657X] | 90% | 85% | 100% | 75% | 89% | 72% | 85% | 94% | 83% | 100% | 81% | 77% | 100% | 83% | 84% | 100% | 100% | 100% | 100% | 51%
Cl.c1ccc(Cc2nc3ccc(Nc4ncnc5ccccc45)cc3[nH]2)cc1 [GR269666A] | 100% | 100% | 100% | 99% | 100% | 100% | 100% | 100% | 100% | 100% | 100% | 98% | 100% | 100% | 100% | 100% | 100% | 100% | 100% | 86%
CCS(=O)(=O)c1ccc(OC)c(Nc2ncc(-c3cccc(OC)c3)o2)c1 [GW580509X] | 100% | 100% | 100% | 100% | 100% | 98% | 100% | 100% | 100% | 100% | 100% | 93% | 100% | 40% | 91% | 100% | 100% | 100% | 100% | 17%
CN(C)c1cc2c(Nc3ccc4c(cnn4Cc4ccccc4)c3)ncnc2cn1 [GW282974X] | 83% | 90% | 95% | 67% | 88% | 70% | 76% | 97% | 85% | 89% | 89% | 70% | 96% | 100% | 100% | 91% | 93% | 90% | 100% | 100%
COc1cc2ncn(-c3cc(O[C@H](C)c4ccccc4Cl)c(C(N)=O)s3)c2cc1OC [GSK237701A] | 65% | 44% | 62% | 51% | 53% | 56% | 49% | 52% | 58% | 54% | 31% | 28% | 12% | 67% | 74% | 88% | 100% | 66% | 0% | 9.9%
Cl.O=C(O[C@H]1CN[C@H](C#Cc2cc3ncnc(Nc4ccc5c(cnn5Cc5ccccc5)c4)c3s2)C1)N1CCOCC1 [GSK200398A] | 100% | 100% | 100% | 85% | 100% | 100% | 83% | 100% | 98% | 100% | 100% | 100% | 100% | 100% | 100% | 100% | 100% | 100% | 100% | 99%
COc1ccc2c(-c3ccnc(Nc4cccc(OC(F)(F)F)c4)n3)cnn2n1 [GW810372X] | 86% | 100% | 90% | 97% | 75% | 82% | 91% | 100% | 100% | 100% | 100% | 69% | 85% | 72% | 69% | 100% | 100% | 100% | 77% | 66%
CN(C)CCNC(=O)Nc1ccc(N(C)c2ccnc(Nc3ccc(CS(C)(=O)=O)cc3)n2)cc1.Cl [GW830900A] | 100% | 84% | 100% | 80% | 100% | 98% | 86% | 92% | 87% | 92% | 84% | 76% | 91% | 11% | 100% | 100% | 100% | 97% | 23% | 86%
CCn1c(-c2nonc2N)nc2c(C#CC(C)(C)O)nc(OCCNC)cc21.Cl [GSK949675] | 100% | 100% | 88% | 100% | 100% | 77% | 100% | 100% | 100% | 75% | 91% | 82% | 73% | 100% | 20% | 100% | 56% | 100% | 79% | 0%
COc1ccc2[nH]c3c4[nH]c5ccc(OC)cc5c4c4c(c3c2c1)C(=O)NC4=O [GW296115X] | 90% | 92% | 100% | 84% | 74% | 89% | 93% | 95% | 91% | 91% | 88% | 64% | 87% | 100% | 0% | 46% | 0.5% | 2.6% | 100% | 81%
NS(=O)(=O)c1ccc(N/N=C2\C(=O)Nc3ccc(Cl)cc32)cc1 [GW280670X] | 100% | 100% | 100% | 100% | 100% | 100% | 100% | 100% | 100% | 100% | 100% | 94% | 100% | 100% | 94% | 100% | 100% | 100% | 100% | 80%
Cl.O=C(Nc1ccc(Oc2ccc3[nH]c(NC(=O)c4ccccc4)nc3c2)cc1)Nc1cc(C(F)(F)F)ccc1F [GW709042A] | 81% | 100% | 95% | 100% | 100% | 80% | 100% | 100% | 100% | 100% | 100% | 76% | 100% | 100% | 100% | 100% | 100% | 100% | 100% | 98%
CCc1ccc(Oc2nccc(-c3c(-c4ccc(F)cc4)ncn3C3CCNCC3)n2)cc1 [SB-242719] | 81% | 98% | 87% | 92% | 63% | 81% | 91% | 100% | 90% | 92% | 99% | 72% | 95% | 100% | 100% | 100% | 100% | 100% | 87% | 100%
COc1cc(N2CCN(C(C)C)CC2)ccc1Nc1nc(Nc2ccc(F)cc2C(=O)NC[C@@H](O)CO)c2cc[nH]c2n1 [GSK1392956A] | 99% | 100% | 100% | 95% | 100% | 83% | 97% | 97% | 100% | 100% | 96% | 80% | 100% | 100% | 95% | 100% | 100% | 100% | 100% | 100%
COc1cc(/C=N/Nc2ncnc3[nH]ncc23)ccc1O [GW578748X] | 97% | 63% | 82% | 59% | 18% | 84% | 51% | 43% | 62% | 82% | 54% | 100% | 24% | 5% | 28% | 83% | 100% | 53% | 78% | 0%
COC(=O)Nc1nc2ccc(Oc3ccc(NC(=O)Nc4cc(C(F)(F)F)ccc4F)cc3)cc2s1.Cl [GW693917A] | 95% | 96% | 100% | 83% | 91% | 84% | 82% | 100% | 94% | 100% | 100% | 76% | 100% | 95% | 100% | 100% | 100% | 100% | 100% | 100%
C[C@@H](Oc1cc(-n2cnc3ccc(OC4CCN(C)CC4)cc32)sc1C(N)=O)c1ccccc1Cl [GSK579289A] | 60% | 80% | 67% | 78% | 76% | 100% | 78% | 72% | 100% | 65% | 20% | 27% | 11% | 100% | 15% | 19% | 100% | 29% | 21% | 72%
CCS(=O)(=O)c1ccc(OC)c(Nc2ncc(-c3cccc(F)c3)o2)c1 [GW621970X] | 100% | 100% | 100% | 100% | 100% | 97% | 100% | 93% | 100% | 100% | 100% | 100% | 100% | 100% | 100% | 100% | 100% | 100% | 99% | 28%
O=C1Nc2ccc(C(=O)c3ccco3)cc2C1=Cc1cc(Cl)c(O)c(Cl)c1 [GW406108X] | 76% | 76% | 83% | 72% | 41% | 79% | 34% | 93% | 77% | 91% | 100% | 79% | 47% | 0.8% | 88% | 32% | 61% | 9.9% | 88% | 43%
CN1CCN(C(=O)c2ccc(NC(=O)Nc3ccc(N(C)c4ccnc(Nc5ccc(CS(C)(=O)=O)cc5)n4)cc3)cc2)CC1.Cl [GW830263A] | 100% | 98% | 100% | 97% | 96% | 100% | 98% | 100% | 100% | 98% | 100% | 100% | 93% | 97% | 100% | 100% | 100% | 100% | 9.3% | 97%
